Rows were chosen to be rich in hits. Some 19% of all compounds tested hit in one or more screens of this group.
DT40 TDP1 no CPT = qHTS for Inhibitors of human tyrosyl-DNA phosphodiesterase 1 (TDP1): qHTS in cells in absence of CPT; DT40 Tdp1-/- hTDP1 cells, no CPT, ATP luminescence, 48 h; Potency, µM (series often up to 46.2 µM), inactives show at the highest dose activity change, negative = growth inhibition, most hits filed as inhibitors; 420,000 compounds, 15% hits; AID 686978, 2013; note: potency is the fitted concentration of half-maximal effect; nearly all actives have a fitted effect of over 55% in size
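No-CPT arm: Tdp1-/-;hTDP1 DT40 cells (400/well) plus compounds, incubated ≥48 hr at 37 °C. Readout CellTiter-Glo luminescence.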
IL-1B inflam inh = qHTS for Inhibitors of Inflammasome Signaling: IL-1-beta AlphaLISA Primary Screen. activity change, % at 57.5 µM. 360,000 compounds, 4.7% hits. THP-1 LPS/ATP IL-1B secretion, AlphaLISA, 16 h; hits give low values; in the data active = activity change below about -50%; inconclusive = mostly about -30% to -49%
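THP-1 cells pretreated 1 hr with compounds (up to 57.5 uM final), then stimulated with LPS (250 ng/mL final) plus ATP (1.25 mM final); secreted IL-1B measured by AlphaLISA after 16 hr, decreased signal indicating inhibition.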
HT1080NT lethal = qHTS for induction of synthetic lethality in tumor cells producing 2HG: qHTS for the HT-1080-NT fibrosarcoma cell line | HT-1080-NT fibrosarcoma viability, CellTiter-Glo ATP luminescence, 48 h | Potency, µM (highest dose often 46.1 µM), without a hit: top-dose activity, negative = less viability, hits mostly cytotoxic | 360,000 compounds, 1.6% hits | AID 686970, 2013;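 note: NT is the 2HG producing partner of a matched IDH1 knockdown line; potency is the fitted concentration of half-maximal effect; 0% = DMSO-treated cells and -100% = media-only wells without cells; nearly all actives have a fitted effect of over 55% in size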
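Viability by CellTiter-Glo luminescence after 48 h compound exposure at 37C of HT-1080-NT cells (750/well, RPMI, 5% FBS). % activity scaled between DMSO wells and medium-only wells, then curve-fitted and categorized by curve class.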
DT40 TDP1 CPT = qHTS for Inhibitors of human tyrosyl-DNA phosphodiesterase 1 (TDP1): qHTS in cells in presence of CPT; 420,000 compounds, 12% hits; Potency, µM (top dose mostly 46.2 µM), without a hit: at the top dose activity change, negative = growth inhibition, most hits filed as inhibitors; AID 686979, 2013; chicken DT40 Tdp1-/-;hTDP1 cells + 20 nM CPT, ATP luminescence, 48 h; note: potency is the fitted concentration of half-maximal effect; nearly all actives have a fitted effect of over 55% in size
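Chicken DT40 Tdp1-/- cells complemented with human TDP1, 400 cells/well, exposed to compounds plus 20 nM camptothecin for at least 48 h at 37 C; viability read as ATP content by CellTiter-Glo luminescence.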
ELG1 repair inh = qHTS screen for small molecules that inhibit ELG1-dependent DNA repair in human embryonic kidney (HEK293T) cells expressing luciferase-tagged ELG1; Potency, µM (doses to about 46.1 µM), for the others: at the top dose activity change, negative = inhibition, hits mostly inhibitors; HEK293T ELG1-luciferase reporter, luminescence, 16 h; DNA damage induced by 5-fluorouridine; 330,000 compounds, 2.3% hits; AID 504467, 2011; note: potency is the fitted concentration of half-maximal effect; nearly all actives have a fitted effect of over 55% in size
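Quantitative HTS, concentration-response format. 2,000 cells/well co-treated with 5-fluorouridine and compound, 16 hr in 5% CO2 at 37 °C; ONE-Glo luminescence read after 30 min.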
HT1080 IDH1KD tx = qHTS for induction of synthetic lethality in tumor cells producing 2HG: qHTS for the HT-1080-IDH1KD cell line; 360,000 compounds, 2% hits; AID 686971, 2013; HT-1080 IDH1 knockdown viability, ATP luminescence, 48 h; Potency, µM (titrated, usually from 46.1 µM), for the others: top-dose activity, negative = toxicity, hits mostly cytotoxic;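 note: potency is the fitted concentration of half-maximal effect; 0% = DMSO wells and -100% = cell-free medium wells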
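CellTiter-Glo luminescence after 48 h compound exposure at 37 degrees C of IDH1-knockdown HT-1080 cells in 5% FBS RPMI. %Activity scaled between DMSO wells and cell-free media wells, with curves fitted and assigned curve classes.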
* marks the source's active call; other numbers are inactive results. Unless noted, calls come from the whole dose curve; as a rule, active = well fitted curve in the direction sought with a large enough effect; inconclusive = small, poorly fitted or top-dose-only effect, or another doubt; inactive = no such curve, though single readings can be large; an effect the other way counts as inactive or inconclusive. Unless noted, % is set by controls: 0 for no effect and ±100 for the full control effect.

How did CCn1cc(C(=O)OCC(=O)Nc2cc(Cl)ccc2OC)c(=O)c2ccc(C)nc21 do in these assays?
DT40 TDP1 no CPT: -1.7%; DT40 TDP1 CPT: -6.9%

How did C=CCCCCCCCCC(=O)N1CCN(c2cc3c(cc2F)c(=O)c(C(=O)O)cn3CC)CC1 do in these assays?
DT40 TDP1 no CPT: inconclusive; IL-1B inflam inh: 27.7; HT1080NT lethal: 1.7%; DT40 TDP1 CPT: 20.6µM*; ELG1 repair inh: 2.1%; HT1080 IDH1KD tx: 7.0%

Results for CCOc1ccc(CCNC(=O)CCNC(=O)c2ccc(Br)cc2)cc1OCC ?
DT40 TDP1 no CPT: -2.4%; IL-1B inflam inh: -3.7; HT1080NT lethal: 17.1%; DT40 TDP1 CPT: 8.7%; ELG1 repair inh: 13.7%; HT1080 IDH1KD tx: 14.7%

Results for COc1ccc(CC(=O)NCc2cccs2)cc1OC ?
DT40 TDP1 no CPT: -5.9%; IL-1B inflam inh: 9.7; HT1080NT lethal: 7.0%; DT40 TDP1 CPT: -13.8%; ELG1 repair inh: 1.5%; HT1080 IDH1KD tx: 7.5%

How did OCCN1CCN(CC(O)COc2ccc(C34CC5CC(CC(C5)C3)C4)cc2)CC1 (stereo not drawn) do in these assays?
DT40 TDP1 no CPT: 5.17µM*; IL-1B inflam inh: -97.3*; HT1080NT lethal: 18.4µM*; DT40 TDP1 CPT: 5.17µM*; ELG1 repair inh: 6.1%; HT1080 IDH1KD tx: 23.1µM*

How did COc1ccc(-c2c(C(F)(F)F)[nH]n3c(=O)cc(-c4ccccc4)nc23)cc1 do in these assays?
DT40 TDP1 no CPT: inconclusive; HT1080NT lethal: 3.8%; DT40 TDP1 CPT: inconclusive; ELG1 repair inh: inconclusive; HT1080 IDH1KD tx: inconclusive

How did Cc1cccc(OCc2n[nH]c(=S)n2Cc2ccccc2)c1 do in these assays?
DT40 TDP1 no CPT: -27.1%; IL-1B inflam inh: 10.2; HT1080NT lethal: -7.9%; DT40 TDP1 CPT: 1.1%; ELG1 repair inh: -1.3%; HT1080 IDH1KD tx: -6.8%

What do the screens show for `Cc1ccc(N(NC(=O)C(O)(c2ccccc2)c2ccccc2)C(=O)CCl)cc1`?
DT40 TDP1 no CPT: 5.17µM*; IL-1B inflam inh: -97.7*; HT1080NT lethal: 5.17µM*; DT40 TDP1 CPT: 4.11µM*; ELG1 repair inh: 20.6µM*; HT1080 IDH1KD tx: 5.8µM*

What do the screens show for `COc1cccc(CNC(=O)c2cc(=O)[nH]c3ccc(S(=O)(=O)N4CCCC4)cc23)c1`?
DT40 TDP1 no CPT: 10.6%; DT40 TDP1 CPT: 0.8%

Results for CCOC(=O)CNC(=O)Nc1cc(C(=O)NCc2ccc(C(C)C)cc2)ccc1N1CCCC1 ?
DT40 TDP1 no CPT: -26.4%; DT40 TDP1 CPT: inconclusive

What do the screens show for `COc1ccc(Cl)cc1NC(=O)CN(C)C(=O)c1cc2c(F)cccc2s1`?
DT40 TDP1 no CPT: 6.51µM*; IL-1B inflam inh: 39.1; HT1080NT lethal: inconclusive; DT40 TDP1 CPT: 10.3µM*; ELG1 repair inh: inconclusive; HT1080 IDH1KD tx: inconclusive

How did Cc1ccc(CCNC(=O)C2CCCN(S(=O)(=O)c3ccc4c(c3)oc(=O)n4C)C2)cc1 (stereo not drawn) do in these assays?
DT40 TDP1 no CPT: -26.2%; DT40 TDP1 CPT: -25.2%
